Screens (PubChem)
Only some compounds are listed: those with a hit (about 8% of all), similar ones and a draw of the others.
LASV entry inh – qHTS for Inhibitors of binding or entry into cells for Lassa Virus. Lassa virus pseudotype entry inhibition, cell reporter. Potency, µM (top dose mostly 37.9 µM), for the others: top-dose activity change, negative = inhibition, usual class: inhibitors. hit rate 1.2% among 300,000. AID 540256, 2011; calls by dose curve; tested in HEK293 cells; also: potency is read from the fitted curve at half-maximal effect; % is scaled to controls: 0 for no effect and ±100 for the full control effect; nearly all actives have a fitted effect of over 50% in size
HCMV antiviral – qHTS Assay for inhibitors of the human cytomegalovirus (HCMV). activity change, negative = inhibition, % at 57.5 µM. hit rate 4.5% among 410,000. HFF cells, HCMV-luciferase reporter, 72 h; active compounds read low; in the data active = activity change below about -60%; inconclusive = no clear call, values can overlap the other calls; inactive = above about -39%; also: % is scaled to controls: 0 for no effect and ±100 for the full control effect
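Cell-based, HFFs, 1000 cells/well, 16 h 37C; cpds in DMSO + HCMV-luc, MOI 1 PFU/cell; 72 h 37C; OneGlo luminescence after 5 min RT; norm. to buffer vs Salinomycin 10uM.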
SARS PLP yeast – qHTS of Yeast-based Assay for SARS-CoV PLP; S. cerevisiae expressing SARS-CoV PLpro, growth rescue; hit rate 0.19% among 330,000; Potency, µM (doses to about 32.9 µM), inactives show top-dose activity, positive = growth rescue, hits mostly activators; calls by dose curve; also: potency is read from the fitted curve at half-maximal effect; 0% is about no effect; nearly all actives have a fitted effect of over 55% in size
MARV entry inh – qHTS for inhibitors of binding or entry into cells for Marburg Virus | hit rate 1.8% among 300,000 | Potency, µM (titrated, usually from 37.8 µM), for the others: at the highest dose activity change, negative = inhibition, actives largely listed as inhibitors | Marburg virus pseudotyped entry inhibition, cell reporter | AID 540276, 2011; calls by dose curve; tested in HEK293 cells; also: potency is read from the fitted curve at half-maximal effect; % is scaled to controls: 0 for no effect and ±100 for the full control effect
FMDV antiviral – High Throughput Screening for Foot and Mouth Disease Virus Antivirals; Potency, µM (titrated, usually from 57.9 µM), for the others: at the top dose activity change, negative = inhibition, most hits filed as inhibitors; FMDV antiviral cell-based qHTS; hit rate 1.2% among 410,000; calls by dose curve; tested in HEK293T cells; also: read-out not given here; potency is read from the fitted curve at half-maximal effect; % is scaled to controls: 0 for no effect and ±100 for the full control effect; nearly all actives have a fitted effect of over 45% in size
HCV inh – qHTS Assay for Inhibitors of Hepatitis C Virus (HCV). hit rate 3.4% among 340,000. AID 651820, 2012. Huh7.5.1 HCVcc-Cre infection, luciferase reporter, 44 h. Potency, µM (top dose mostly 41.8 µM), for the others: at the top dose activity change, negative = inhibition, actives largely listed as inhibitors; active = well fitted inhibition curve with a large enough effect; inconclusive = small, poorly fitted or top-dose-only effect, or another doubt; inactive = no such curve, though single readings can be large or run the other way; also: potency is read from the fitted curve at half-maximal effect; % is scaled to controls: 0 for no effect and ±100 for the full control effect
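A cell-based infection assay in which seeded cells (1,000 per well) receive test compound after 4 h, are inoculated with HCVcc-Cre at approximately 0.5 moi, and are incubated 44 h before luminescence detection.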
* hit, by the source's call; u = inconclusive; x = no result given; ! = not confirmed by another sample; [ ] = another dose, or the depositor's remark.

SMILES | LASV entry inh | HCMV antiviral | SARS PLP yeast | MARV entry inh | FMDV antiviral | HCV inh
O=C(COc1ccccc1)Nc1nc(-c2ccncc2)cs1 | -16% | -13 | 0% | u | 28µM* | -9%
COc1ccc(NCC(=O)N/N=C/c2c(C)nn(Cc3ccccc3)c2Cl)cc1 | 7.9µM* | -24 | -5% | u | -21% | -22%
C[n+]1c2n(c3ccccc31)N=C(c1ccc(Cl)cc1)CS2 | u | -96* | -29% | u | u | u
Cc1c(C(=O)Nc2ccc3c(c2)OCO3)sc2nc(-c3ccccc3)cn12 | u | -37 | 6% | -14% | -30% | 4µM*
COc1ccc(C(=O)c2c(C)oc3ccc(O)cc23)cc1 | x | u | -6% | x | -27% | -15%
CC(C)CNC(=O)C1(C)CCCN1C(=O)c1cc2ccccc2s1 (stereo unspecified) | x | -19 | x | x | -4% | x
O=C(NCC1(N2CCOCC2)CCCCCC1)c1cnn(-c2nccc(-c3ccco3)n2)c1C1CC1 | x | x | x | x | 0% | x
COCCn1nnnc1C(c1cccc(OC)c1OC)N1CCN(C(=O)c2ccco2)CC1 (stereo unspecified) | 2%[46.1 µM] | 4 | 0% | 0%[46.1 µM] | 25% | 24%
c1cc2cc(CNc3nc(NCC4CC4)nc4ccsc34)ccc2o1 | x | -74* | x | x | u | x
N#Cc1cc2c(nc1SCC(=O)Nc1cc(Cl)ccc1Cl)C1CCN2CC1 | u | -88* | 3% | -23% | u | u
CCOc1ccc(N(C)S(=O)(=O)c2ccc(C)c(C(=O)OCC(=O)c3c[nH]c4ccccc34)c2)cc1 | 7% | u | 1% | 1.4µM* | -12% | 0%
CCOC(=O)C(=CNc1ccccc1Cl)C(=O)OCC | x | -61* | 3% | x | -2% | u
Cc1cccc(NC(=S)N2CCN(S(=O)(=O)c3cccc(F)c3)CC2)c1 | 0% | -14 | 0% | u | 2% | 6.3µM*
N#Cc1ccc(C[C@H](C(=O)O)N2C(=O)c3ccc(C(=O)O)cc3C2=O)cc1 | x | x | 3% | x | x | x
O=[N+]([O-])c1cccnc1N1CCC(c2cc(-c3ccc(Cl)cc3Cl)n[nH]2)CC1 | u | -17 | -22% | u | 0% | 22µM*
CCOC(=O)c1ccc(NC(=O)CSc2nc3ncc(Br)c(C)c3[nH]2)cc1 | 5%[46.1 µM] | -12 | x | x | -12% | x
c1ccc(N2CCN(c3ncnc4c3nc3n4CCCCC3)CC2)cc1 | u | -76* | x | x | 10µM* | x
CN(C)c1ccc(C(=O)OCc2ccccc2)cc1 | u | -22 | 4% | -1% | 66% | -16%
CCOCCCNC(=O)c1ccc(N(C)S(=O)(=O)c2ccc(OC)cc2)cc1 | -4% | -103* | 1% | 14% | 1% | -4%
CCOC(=O)c1cc(OC(=O)c2ccc(C)cc2)n(-c2ccccc2)n1 | -2%[46.1 µM] | 64 | x | -4%[46.1 µM] | 45% | x
COc1ccc(N2CC(O)=C(c3n(C)c4ccccc4[n+]3C)C2=N)cc1 | 1% | -81* | 13% | 3% | -5% | -16%
COC(=O)CN1C(=O)[C@@H]2[C@H](C1=O)[C@@H]1CC(C(=O)OC)=C[C@@H](C(=O)OC)[C@@H]3C1=C(C(=O)[C@@]3(C)NC(=O)c1ccccc1)[C@@H]2C | x | -66* | x | x | -9% | -21%
CC(C)Oc1cccc(C(=O)C2CCCN(Cc3cccn3-c3ccccn3)C2)c1 (stereo unspecified) | 11µM* | -71* | -1% | u | 9% | -18%
CC(=O)c1ccc(F)c(-c2cc(C)cc3c2OC(CNC(=O)C[C@@H]2C[C@@H](C)NC(=S)N2)C3)c1 (stereo partly specified) | x | x | x | x | -9% | x
CCN1C(=O)NC(c2ccccc2)C(C(=O)OC)=C1C (stereo unspecified) | x | x | x | 7%[14.2 µM] | x | x
SMILES | LASV entry inh | HCMV antiviral | SARS PLP yeast | MARV entry inh | FMDV antiviral | HCV inh
CCOc1ccc(CN(C)Cc2cc(=O)oc3c(C)c(C)ccc23)cc1OC | u | -15 | x | u | u | 11µM*
O=C(CN1C(=O)c2ccccc2S1(=O)=O)c1ccc(F)cc1 | x | -67* | -4% | x | -68% | 9%
Cc1ccc2c(=O)cc(C(=O)Nc3ccc(S(=O)(=O)N4CCCCCC4)cc3)oc2c1 | 22%[46.1 µM] | 6 | x | 1%[46.1 µM] | -8% | x
CCc1cnc2c(c1SCC(=O)c1ccc(OC)cc1)c(=O)n(C)c(=O)n2C | u | -6 | x | x | 28µM* | x
c1ccc(CNc2ncnc3ccccc23)cc1 | u | -97*! | 1% | u | u | u
COc1ccc(/C=C/C=C2C(=O)NC(=S)NC2=O)cc1 | u | 7 | x | u | 40µM* | u
O=C(c1ccc(C(F)(F)F)cc1)C1CCCN(Cc2ccc(CO)o2)C1 (stereo unspecified) | x | -37 | 0% | x | -5% | -9%
Cc1ccccc1OCc1nnc(SCC(=O)Nc2ccc3nc(SCC(=O)NC(C)(C)C)sc3c2)n1C | u | -18 | 2% | u | 35µM* | u
Cc1ccc(NC(=O)C2CCN(S(=O)(=O)c3ccc4c(c3)NC(=O)C(C)S4)CC2)c(C)c1 (stereo unspecified) | u | 0 | -2% | u | -19% | u
O=C1C(n2ccc3ccccc32)c2ccccc2N1Cc1ccc(Cl)nc1 (stereo unspecified) | x | 2 | x | x | x | x
CCC(C(=O)NCCCc1ccccc1)n1nc(C)c2c(C)n(-c3ccccc3)nc2c1=O (stereo unspecified) | -5%[46.1 µM] | -67* | -2% | u | -28% | u
COCCCNCCCCSc1ccc(Cl)cc1 | u | -26 | -34% | u | -9% | 13µM*
CC(C)NC(=O)N(C)C[C@H]1Oc2ncc(Br)cc2C(=O)N([C@H](C)CO)C[C@@H]1C | x | 1 | x | x | -24% | x
CCc1ccccc1NC(=O)CN1CCN(CC(=O)Nc2ccc(-c3ccccc3)cc2)CC1 | 2%[46.1 µM] | 14 | 7% | u | 1% | 4%
CN1c2ccccc2[C@@]2(O)C(=O)[C@@]1(C)[C@@H]1c3ccccc3C[C@H]12 | x | x | x | -28%[14.2 µM] | x | x
COc1ccc(NC(=O)CNC(=O)c2ccc([N+](=O)[O-])cc2)cc1 | -4% | u | 0% | -15%[46.1 µM] | -7% | 21%
Cc1cc(C)c2sc(N(CCCN(C)C)C(=O)c3ccc(S(=O)(=O)N(C)Cc4ccccc4)cc3)nc2c1 | u | -27 | -1% | u | u | u
O=C(c1ccc2ccccc2c1)N1CCN(c2ccc(O)cc2)CC1 | -6% | -34 | -5% | 4% | 33% | 3%
O=C(Nc1c(-c2ccccc2)nc2ccccn12)c1ccc(Br)cc1 | -6%[46.1 µM] | -19 | x | u | 0% | x
O=C(O)CCCCCN1C(=O)/C(=C/c2ccncc2)SC1=S | 0% | -77* | -9% | u | -24% | 5%
